From the supplement of paper PMC10849652
Targets with a hit are over-represented here; the source holds about 8,800 in all. About 0.5% of all pairs of compound and target were hits.

What was measured:
Experiment in all cases: log2 fold change, soluble protein after heating vs DMSO (PISA); higher = thermal stabilisation; K562 lysate, 10 uM; active = over 0.2 and 3.5 SD of the protein, either way, in both replicates (recomputed)
nilotinib = compound: Cc1cn(-c2cc(NC(=O)c3ccc(C)c(Nc4nccc(-c5cccnc5)n4)c3)cc(C(F)(F)F)c2)cn1 [nilotinib]
Summary of the method: (§1)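 Dounce homogenisation of K562 pellets in PBS pH 7.4 with 1 mM MgCl2 produced a crude extract, used at 1 mg/mL protein. Exposure to 10 μM compound lasted 30 min, and aliquots were then heated for 3 min across 48°C-58°C, pooled and brought to 0.5% NP-40 at 4°C. The supernatant after 21,000xg for 90 min was quantified by TMTpro 16plex LC-MS/MS with channel sums equalised. Duplicate values are given as log-two fold change in thermal stability relative to solvent controls.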

[1] = compound: Cc1nc(Nc2n[nH]c3c2CN(C(=O)N[C@H](CN(C)C)c2ccccc2)C3(C)C)c2sccc2n1
Summary of the method: as §1

dasatinib = compound: Cc1nc(Nc2ncc(C(=O)Nc3c(C)cccc3Cl)s2)cc(N2CCN(CCO)CC2)n1 [dasatinib]
Summary of the method: as §1

[2] = compound: Cc1ncc(-c2ccnc(Nc3ccc(S(C)(=O)=O)cc3)n2)n1C(C)C
Summary of the method: as §1

[3] = compound: Cn1cc(-c2ccc3c(c2)CCN3C(=O)Cc2cccc(C(F)(F)F)c2)c2c(N)ncnc21
Summary of the method: as §1

quisinostat = compound: Cn1cc(CNCC2CCN(c3ncc(C(=O)NO)cn3)CC2)c2ccccc21 [quisinostat]
Summary of the method: as §1

tipifarnib = compound: Cn1cncc1[C@@](N)(c1ccc(Cl)cc1)c1ccc2c(c1)c(-c1cccc(Cl)c1)cc(=O)n2C [tipifarnib]
Summary of the method: as §1

[4] = compound: NC(=O)Nc1cc(-c2cccc(F)c2)sc1C(=O)N[C@H]1CCCNC1
Summary of the method: as §1

[5] = compound: NC(=O)c1cnc(N[C@@H]2CCCC[C@@H]2N)nc1Nc1cccc(-n2nccn2)c1
Summary of the method: as §1

[6] = compound: NC1(c2ccc(-c3nc4ccn5c(=O)[nH]nc5c4cc3-c3ccccc3)cc2)CCC1
Summary of the method: as §1

Measured: log2 fold change

CXXC1 isoform 2 (UniProt Q9P0U4)
UniProt Q9P0U4, sequence (Q9P0U4 whole entry, looked up): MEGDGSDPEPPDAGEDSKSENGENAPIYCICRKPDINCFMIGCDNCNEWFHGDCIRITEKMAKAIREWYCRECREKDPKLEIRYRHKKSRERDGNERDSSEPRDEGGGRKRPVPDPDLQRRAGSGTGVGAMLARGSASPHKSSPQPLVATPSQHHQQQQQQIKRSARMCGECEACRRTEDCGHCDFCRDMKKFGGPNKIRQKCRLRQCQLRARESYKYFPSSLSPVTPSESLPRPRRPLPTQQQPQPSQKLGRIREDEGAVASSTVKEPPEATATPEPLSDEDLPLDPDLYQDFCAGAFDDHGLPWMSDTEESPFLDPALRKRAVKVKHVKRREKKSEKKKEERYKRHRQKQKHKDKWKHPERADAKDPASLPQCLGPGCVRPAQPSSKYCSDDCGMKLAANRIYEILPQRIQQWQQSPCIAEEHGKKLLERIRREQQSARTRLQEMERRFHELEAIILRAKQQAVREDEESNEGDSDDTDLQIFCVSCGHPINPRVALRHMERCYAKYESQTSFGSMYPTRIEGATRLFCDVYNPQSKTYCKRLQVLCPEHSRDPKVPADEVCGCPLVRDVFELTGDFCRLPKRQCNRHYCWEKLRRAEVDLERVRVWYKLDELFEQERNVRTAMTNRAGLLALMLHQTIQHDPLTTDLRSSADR
inactive: nilotinib 0.032 | [1] 0.029 | dasatinib -0.504 | [2] 0.026 | [3] -0.191 | quisinostat -0.159 | tipifarnib -0.039 | [4] -0.013 | [5] -0.021 | [6] 0.082

DAPK1 isoform 3 (UniProt P53355)
inactive: nilotinib -0.061 | [1] 0.017 | dasatinib -0.052 | [2] -0.146 | [3] -0.049 | quisinostat -0.135 | tipifarnib 0.056 | [5] -0.103 | [6] -0.075
active: [4] 0.812

CNST (UniProt Q6PJW8)
inactive: nilotinib 0.125 | [1] 0.029 | dasatinib 0.023 | [2] -0.123 | [3] 0 | quisinostat -0.005 | tipifarnib 0.054 | [4] -0.002 | [5] 0 | [6] 0.041

CNOT6L (UniProt Q96LI5)
inactive: nilotinib -0.026 | [1] 0.016 | dasatinib -0.053 | [2] 0.001 | [3] 0.01 | quisinostat -0.054 | tipifarnib -0.047 | [4] 0.055 | [5] -0.024 | [6] 0.003

CORO1A (UniProt P31146)
inactive: nilotinib 0.003 | [1] -0.012 | dasatinib -0.146 | [2] 0.022 | [3] 0.034 | quisinostat -0.028 | tipifarnib 0.032 | [4] -0.015 | [5] -0.017 | [6] -0.026

DES (UniProt P17661)
inactive: nilotinib 0.009 | [1] -0.04 | dasatinib -0.024 | [2] 0.004 | [3] -0.057 | quisinostat -0.162 | tipifarnib -0.008 | [4] 0 | [5] 0.041 | [6] 0.034

DARS (UniProt P14868)
inactive: nilotinib 0.01 | [1] -0.004 | dasatinib -0.032 | [2] -0.015 | [3] 0.063 | quisinostat -0.007 | tipifarnib 0.01 | [4] 0.044 | [5] -0.008 | [6] 0.002

COQ9 (UniProt O75208)
inactive: nilotinib 0.021 | [1] 0.03 | dasatinib -0.021 | [2] 0 | [3] -0.007 | quisinostat 0.036 | tipifarnib -0.016 | [4] 0 | [5] 0.002 | [6] -0.018

CUL1 (UniProt Q13616)
inactive: nilotinib 0.025 | [1] 0.022 | dasatinib 0.034 | [2] 0.028 | [3] 0.027 | quisinostat 0.017 | tipifarnib 0.001 | [4] -0.021 | [5] -0.011 | [6] -0.004

CIC (UniProt I3L2J0)
inactive: nilotinib 0.045 | [1] 0.024 | dasatinib 0 | [2] 0.001 | [3] 0.006 | quisinostat 0.027 | tipifarnib -0.087 | [4] -0.053 | [5] -0.073 | [6] 0.014

CLP1 (UniProt Q92989)
inactive: nilotinib -0.029 | [1] 0.039 | dasatinib -0.037 | [2] -0.039 | [3] 0.119 | quisinostat -0.065 | tipifarnib -0.011 | [4] 0.029 | [5] -0.027 | [6] 0.026

COX20 isoform 2 (UniProt Q5RI15)
UniProt Q5RI15, sequence (Q5RI15 whole entry, looked up): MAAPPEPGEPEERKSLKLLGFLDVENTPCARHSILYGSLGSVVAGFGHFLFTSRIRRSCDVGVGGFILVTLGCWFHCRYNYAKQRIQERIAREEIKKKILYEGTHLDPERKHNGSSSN
inactive: nilotinib 0.051 | [1] -0.023 | dasatinib 0.07 | [2] -0.024 | [3] 0.013 | quisinostat -0.017 | tipifarnib 0.117 | [4] -0.026 | [5] -0.058 | [6] -0.03

COG6 (UniProt Q9Y2V7)
UniProt Q9Y2V7, sequence (Q9Y2V7 whole entry, looked up): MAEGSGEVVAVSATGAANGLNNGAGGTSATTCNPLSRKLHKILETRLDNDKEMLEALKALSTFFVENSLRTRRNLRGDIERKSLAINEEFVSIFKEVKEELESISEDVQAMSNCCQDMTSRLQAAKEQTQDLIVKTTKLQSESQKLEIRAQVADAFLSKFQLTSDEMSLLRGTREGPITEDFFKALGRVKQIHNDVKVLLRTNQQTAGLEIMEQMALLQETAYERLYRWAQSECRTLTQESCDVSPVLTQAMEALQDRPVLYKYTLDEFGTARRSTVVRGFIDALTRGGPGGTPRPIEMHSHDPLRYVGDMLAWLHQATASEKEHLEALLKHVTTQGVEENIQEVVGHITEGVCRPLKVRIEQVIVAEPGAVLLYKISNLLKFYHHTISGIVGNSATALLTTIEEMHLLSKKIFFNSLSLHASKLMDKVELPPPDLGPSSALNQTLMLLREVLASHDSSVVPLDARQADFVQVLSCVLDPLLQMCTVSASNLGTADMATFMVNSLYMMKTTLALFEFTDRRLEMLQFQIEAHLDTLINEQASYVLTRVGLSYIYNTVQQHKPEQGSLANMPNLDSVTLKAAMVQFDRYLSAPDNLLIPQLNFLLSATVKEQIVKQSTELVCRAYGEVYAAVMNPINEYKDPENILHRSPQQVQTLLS
inactive: nilotinib 0.004 | [1] 0.038 | dasatinib -0.085 | [2] -0.041 | [3] -0.005 | quisinostat -0.068 | tipifarnib -0.045 | [4] -0.016 | [5] -0.008 | [6] -0.06

CHML (UniProt P26374)
UniProt P26374, sequence (P26374 whole entry, looked up): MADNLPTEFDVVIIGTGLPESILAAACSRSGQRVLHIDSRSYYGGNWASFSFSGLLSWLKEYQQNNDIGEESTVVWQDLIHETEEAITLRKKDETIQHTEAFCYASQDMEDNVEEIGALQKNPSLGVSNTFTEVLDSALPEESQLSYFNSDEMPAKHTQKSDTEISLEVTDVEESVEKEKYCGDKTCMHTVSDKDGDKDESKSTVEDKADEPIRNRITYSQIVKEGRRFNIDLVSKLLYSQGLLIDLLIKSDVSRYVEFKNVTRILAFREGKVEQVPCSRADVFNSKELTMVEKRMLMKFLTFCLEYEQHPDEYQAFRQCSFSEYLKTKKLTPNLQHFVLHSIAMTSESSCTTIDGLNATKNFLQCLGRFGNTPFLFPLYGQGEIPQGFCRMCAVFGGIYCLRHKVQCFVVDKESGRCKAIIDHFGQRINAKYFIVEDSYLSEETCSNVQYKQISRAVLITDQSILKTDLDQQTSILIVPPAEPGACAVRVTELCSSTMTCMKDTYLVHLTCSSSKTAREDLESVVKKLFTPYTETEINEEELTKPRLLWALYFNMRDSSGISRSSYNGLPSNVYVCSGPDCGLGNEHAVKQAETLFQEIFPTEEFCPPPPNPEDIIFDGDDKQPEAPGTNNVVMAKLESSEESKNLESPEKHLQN
inactive: nilotinib -0.001 | [1] 0.013 | dasatinib 0.035 | [2] -0.011 | [3] -0.001 | quisinostat 0 | tipifarnib -0.031 | [4] -0.015 | [5] -0.008 | [6] 0.002

CSTF2 (UniProt P33240)
inactive: nilotinib 0.031 | [1] 0.038 | dasatinib 0.03 | [2] -0.017 | [3] -0.029 | quisinostat 0.033 | tipifarnib -0.021 | [4] -0.013 | [5] -0.007 | [6] 0.052

DDX20 (UniProt Q9UHI6)
UniProt Q9UHI6, sequence (Q9UHI6 whole entry, looked up): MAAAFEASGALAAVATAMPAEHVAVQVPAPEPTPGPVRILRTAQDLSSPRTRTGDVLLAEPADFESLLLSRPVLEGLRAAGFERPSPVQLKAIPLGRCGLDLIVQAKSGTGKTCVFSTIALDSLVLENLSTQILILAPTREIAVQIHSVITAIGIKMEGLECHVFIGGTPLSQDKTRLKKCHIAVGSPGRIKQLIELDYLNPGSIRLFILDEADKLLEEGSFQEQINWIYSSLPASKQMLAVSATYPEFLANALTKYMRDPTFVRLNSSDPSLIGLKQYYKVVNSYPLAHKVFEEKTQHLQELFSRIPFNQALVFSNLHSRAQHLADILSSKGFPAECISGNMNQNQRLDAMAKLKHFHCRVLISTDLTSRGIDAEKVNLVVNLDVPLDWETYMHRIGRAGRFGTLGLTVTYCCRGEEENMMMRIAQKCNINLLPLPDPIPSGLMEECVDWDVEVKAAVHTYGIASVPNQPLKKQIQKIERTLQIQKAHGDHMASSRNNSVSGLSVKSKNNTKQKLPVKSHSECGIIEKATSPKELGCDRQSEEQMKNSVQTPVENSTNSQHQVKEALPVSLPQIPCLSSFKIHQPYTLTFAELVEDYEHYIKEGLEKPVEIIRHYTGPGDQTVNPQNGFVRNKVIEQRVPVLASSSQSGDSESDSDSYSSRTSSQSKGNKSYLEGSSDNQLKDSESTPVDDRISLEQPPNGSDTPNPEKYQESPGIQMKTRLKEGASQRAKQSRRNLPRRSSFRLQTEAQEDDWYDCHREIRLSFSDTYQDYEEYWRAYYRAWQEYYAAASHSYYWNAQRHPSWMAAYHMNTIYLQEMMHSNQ
inactive: nilotinib -0.009 | [1] 0.008 | dasatinib -0.054 | [2] 0.003 | [3] 0.058 | quisinostat -0.058 | tipifarnib -0.01 | [4] 0.095 | [5] 0.03 | [6] -0.024

COL6A5 (UniProt A8TX70)
inactive: nilotinib 0.134 | [1] 0.009 | dasatinib -0.11 | [2] -0.185 | [3] -0.038 | quisinostat -0.377 | tipifarnib -0.236 | [4] 0.017 | [5] 0.051 | [6] -0.014

CKM (UniProt P06732)
inactive: nilotinib 0.033 | [1] 0 | dasatinib -0.056 | [2] 0.062 | [3] -0.093 | quisinostat -0.175 | tipifarnib -0.072 | [4] 0.068 | [5] -0.025 | [6] 0.007

CSK (UniProt P41240)
inactive: nilotinib 0.144 | [1] 0.125 | [2] 0.002 | [3] 0.102 | quisinostat -0.08 | tipifarnib -0.041 | [5] 0.071 | [6] -0.043
active: dasatinib 0.578 | [4] 0.646

DHRS13 (UniProt Q6UX07)
inactive: nilotinib 0.133 | [1] 0.385 | dasatinib 0.048 | [2] -0.142 | [3] 0.142 | quisinostat 0.078 | tipifarnib -0.223 | [4] -0.011 | [5] -0.08 | [6] -0.121

DHRS3 (UniProt O75911)
UniProt O75911, sequence (O75911 whole entry, looked up): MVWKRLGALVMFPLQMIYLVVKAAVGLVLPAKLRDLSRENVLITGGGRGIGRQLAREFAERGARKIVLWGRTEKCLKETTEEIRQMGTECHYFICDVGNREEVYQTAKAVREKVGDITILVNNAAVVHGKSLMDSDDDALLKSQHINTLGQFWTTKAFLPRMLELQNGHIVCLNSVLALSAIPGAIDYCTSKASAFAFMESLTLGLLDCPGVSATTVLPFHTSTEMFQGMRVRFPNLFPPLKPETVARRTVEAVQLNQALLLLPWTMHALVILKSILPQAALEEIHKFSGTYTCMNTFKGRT
active: dasatinib 0.23
inactive: nilotinib 0.007 | [1] 0.005 | [2] -0.028 | [3] 0.024 | quisinostat -0.031 | tipifarnib 0.06 | [4] 0.019 | [5] -0.078 | [6] -0.044

CHEK1 (UniProt O14757)
inactive: nilotinib -0.011 | [1] -0.158 | dasatinib 0.02 | [2] -0.048 | [3] -0.007 | quisinostat -0.032 | tipifarnib 0.016 | [5] 0.003 | [6] -0.042
active: [4] 0.242

CNP (UniProt P09543)
inactive: nilotinib 0.033 | [1] 0.023 | dasatinib -0.047 | [2] -0.007 | [3] 0.003 | quisinostat -0.028 | tipifarnib -0.055 | [4] -0.009 | [5] -0.007 | [6] -0.009

CYCS (UniProt P99999)
UniProt P99999, sequence (P99999 whole entry, looked up): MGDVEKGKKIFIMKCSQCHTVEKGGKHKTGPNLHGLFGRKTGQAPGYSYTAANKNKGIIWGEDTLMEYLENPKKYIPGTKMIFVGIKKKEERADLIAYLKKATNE
inactive: nilotinib 0.014 | [1] -0.038 | dasatinib 0.001 | [2] 0.008 | [3] -0.037 | quisinostat 0.035 | tipifarnib 0.015 | [4] -0.003 | [5] -0.015 | [6] 0.022

DNAJC1 (UniProt Q96KC8)
inactive: nilotinib -0.03 | [1] 0 | dasatinib -0.09 | [2] -0.012 | [3] 0.016 | quisinostat 0.04 | tipifarnib 0.004 | [4] 0.026 | [5] -0.028 | [6] 0.028

CPT1A (UniProt P50416)
UniProt P50416, sequence (P50416 whole entry, looked up): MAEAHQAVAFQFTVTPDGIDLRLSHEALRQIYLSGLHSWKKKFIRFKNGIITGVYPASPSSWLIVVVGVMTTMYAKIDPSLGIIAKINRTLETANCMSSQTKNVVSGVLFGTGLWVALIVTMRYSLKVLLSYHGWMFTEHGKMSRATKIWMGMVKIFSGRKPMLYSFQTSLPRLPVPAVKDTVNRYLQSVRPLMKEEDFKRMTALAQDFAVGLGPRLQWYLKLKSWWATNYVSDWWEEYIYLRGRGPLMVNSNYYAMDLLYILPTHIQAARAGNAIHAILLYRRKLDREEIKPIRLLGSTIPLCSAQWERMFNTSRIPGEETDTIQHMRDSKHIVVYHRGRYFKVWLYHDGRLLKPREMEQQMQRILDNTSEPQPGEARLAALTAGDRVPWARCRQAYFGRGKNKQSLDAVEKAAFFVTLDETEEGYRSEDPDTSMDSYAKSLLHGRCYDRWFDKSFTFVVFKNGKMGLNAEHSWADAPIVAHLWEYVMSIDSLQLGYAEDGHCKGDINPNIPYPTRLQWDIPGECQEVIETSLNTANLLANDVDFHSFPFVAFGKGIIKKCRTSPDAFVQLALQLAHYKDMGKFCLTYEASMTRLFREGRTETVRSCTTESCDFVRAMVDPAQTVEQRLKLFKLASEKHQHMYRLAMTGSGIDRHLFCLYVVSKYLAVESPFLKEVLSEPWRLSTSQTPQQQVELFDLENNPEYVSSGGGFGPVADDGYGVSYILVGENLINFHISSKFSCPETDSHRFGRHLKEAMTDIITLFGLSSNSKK
active: quisinostat 0.308
inactive: nilotinib -0.012 | [1] 0.049 | dasatinib 0.015 | [2] -0.022 | [3] 0.008 | tipifarnib 0.056 | [4] -0.09 | [5] -0.028 | [6] -0.038

CMTM3 (UniProt Q96MX0)
UniProt Q96MX0, sequence (Q96MX0 whole entry, looked up): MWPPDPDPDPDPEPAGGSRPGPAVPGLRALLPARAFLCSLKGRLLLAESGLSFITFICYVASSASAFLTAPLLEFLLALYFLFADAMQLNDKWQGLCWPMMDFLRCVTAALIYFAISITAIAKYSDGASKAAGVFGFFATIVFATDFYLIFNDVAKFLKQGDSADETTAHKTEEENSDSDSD
inactive: nilotinib 0.07 | [1] 0.048 | dasatinib 0.05 | [2] 0.144 | [3] 0.015 | quisinostat 0.023 | tipifarnib -0.111 | [4] -0.115 | [5] -0.055 | [6] -0.026

DHCR7 (UniProt Q9UBM7)
UniProt Q9UBM7, sequence (Q9UBM7 whole entry, looked up): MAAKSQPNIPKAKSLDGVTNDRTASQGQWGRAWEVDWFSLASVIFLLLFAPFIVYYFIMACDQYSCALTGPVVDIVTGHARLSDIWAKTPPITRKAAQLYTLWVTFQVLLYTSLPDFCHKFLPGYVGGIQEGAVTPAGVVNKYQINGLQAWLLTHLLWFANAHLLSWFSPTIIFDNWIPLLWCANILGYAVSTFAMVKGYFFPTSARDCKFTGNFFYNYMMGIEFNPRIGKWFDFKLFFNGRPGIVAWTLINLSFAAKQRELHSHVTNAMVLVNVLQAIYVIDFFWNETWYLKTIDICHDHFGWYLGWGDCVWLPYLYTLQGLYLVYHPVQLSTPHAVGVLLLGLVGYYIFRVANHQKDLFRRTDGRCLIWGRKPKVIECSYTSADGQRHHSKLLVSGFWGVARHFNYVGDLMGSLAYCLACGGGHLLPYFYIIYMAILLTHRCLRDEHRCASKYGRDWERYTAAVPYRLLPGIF
inactive: nilotinib -0.013 | [1] 0.016 | dasatinib 0.011 | [2] 0 | [3] 0.013 | quisinostat 0.234 | tipifarnib 0.015 | [4] 0.029 | [5] 0.008 | [6] 0.047

COASY isoform 2 (UniProt Q13057)
inactive: nilotinib -0.043 | [1] -0.015 | dasatinib -0.071 | [2] -0.023 | [3] 0.069 | quisinostat -0.078 | tipifarnib 0.012 | [4] 0.041 | [5] -0.023 | [6] -0.046

COQ8A (UniProt Q8NI60)
inactive: nilotinib 0.091 | [1] -0.013 | dasatinib 0.394 | [2] -0.211 | [3] -0.05 | quisinostat 0.082 | tipifarnib 0.032 | [4] 0.051 | [5] 0.348 | [6] 0.004

CRABP2 (UniProt P29373)
UniProt P29373, sequence (P29373 whole entry, looked up): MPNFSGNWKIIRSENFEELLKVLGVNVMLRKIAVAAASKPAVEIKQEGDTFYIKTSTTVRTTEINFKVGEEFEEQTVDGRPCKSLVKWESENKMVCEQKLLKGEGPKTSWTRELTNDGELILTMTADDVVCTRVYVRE
inactive: nilotinib -0.063 | [1] -0.125 | dasatinib 0.076 | [2] -0.066 | [3] 0.006 | quisinostat -0.004 | tipifarnib 0.061 | [4] -0.049 | [5] -0.036 | [6] -0.02
